Measurements taken from ChEMBL document CHEMBL3988442, “University of Dundee, Small-Polar-MMV Screening Library” (2021).
For some assays here: Measured potencies and affinities stand elsewhere.

How the values were obtained:
Parameters in all cases: scale not given: direction of the effect not stated beside the values
[1] = target: Protein translocase subunit SecA (Escherichia coli (strain K12)) (UniProt P10408); experiment: Assay to Identify E. coli SecA ATPase Inhibitors; format: functional; details: 30 µM
Protein translocase subunit SecA (Escherichia coli (strain K12)), sequence (P10408 whole entry): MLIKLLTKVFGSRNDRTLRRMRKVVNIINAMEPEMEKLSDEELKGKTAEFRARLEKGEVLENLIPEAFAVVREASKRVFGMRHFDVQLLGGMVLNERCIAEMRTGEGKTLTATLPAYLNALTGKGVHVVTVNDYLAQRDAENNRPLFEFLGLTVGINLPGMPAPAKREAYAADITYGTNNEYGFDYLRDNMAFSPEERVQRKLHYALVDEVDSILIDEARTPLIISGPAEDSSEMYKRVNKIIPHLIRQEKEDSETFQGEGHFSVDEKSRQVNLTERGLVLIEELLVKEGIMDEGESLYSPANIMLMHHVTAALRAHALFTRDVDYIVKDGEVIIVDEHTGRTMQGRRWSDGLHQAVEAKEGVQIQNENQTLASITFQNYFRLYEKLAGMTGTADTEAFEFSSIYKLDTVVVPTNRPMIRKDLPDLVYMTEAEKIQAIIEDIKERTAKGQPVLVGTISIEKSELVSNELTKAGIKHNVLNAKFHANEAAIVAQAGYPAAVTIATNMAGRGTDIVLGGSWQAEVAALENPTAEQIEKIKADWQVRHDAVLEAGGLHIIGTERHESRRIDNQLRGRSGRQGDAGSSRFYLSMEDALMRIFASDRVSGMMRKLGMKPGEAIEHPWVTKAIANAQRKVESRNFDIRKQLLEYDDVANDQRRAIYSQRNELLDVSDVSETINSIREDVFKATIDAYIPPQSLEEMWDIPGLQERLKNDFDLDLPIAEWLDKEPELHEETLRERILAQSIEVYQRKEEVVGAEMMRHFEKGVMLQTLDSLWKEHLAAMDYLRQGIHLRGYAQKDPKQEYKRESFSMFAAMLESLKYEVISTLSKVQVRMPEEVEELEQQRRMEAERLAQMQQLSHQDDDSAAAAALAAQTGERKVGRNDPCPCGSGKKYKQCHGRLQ

[2] = target: T1, Ubiquitin-activating enzyme e1, putative (Leishmania donovani (strain BPK282A1)) (UniProt E9BSI1); experiment: Leishmania donovani Ubiquitin Activating Enzyme (LdE1); format: functional; details: 30 µM
T1 sequence (whole entry): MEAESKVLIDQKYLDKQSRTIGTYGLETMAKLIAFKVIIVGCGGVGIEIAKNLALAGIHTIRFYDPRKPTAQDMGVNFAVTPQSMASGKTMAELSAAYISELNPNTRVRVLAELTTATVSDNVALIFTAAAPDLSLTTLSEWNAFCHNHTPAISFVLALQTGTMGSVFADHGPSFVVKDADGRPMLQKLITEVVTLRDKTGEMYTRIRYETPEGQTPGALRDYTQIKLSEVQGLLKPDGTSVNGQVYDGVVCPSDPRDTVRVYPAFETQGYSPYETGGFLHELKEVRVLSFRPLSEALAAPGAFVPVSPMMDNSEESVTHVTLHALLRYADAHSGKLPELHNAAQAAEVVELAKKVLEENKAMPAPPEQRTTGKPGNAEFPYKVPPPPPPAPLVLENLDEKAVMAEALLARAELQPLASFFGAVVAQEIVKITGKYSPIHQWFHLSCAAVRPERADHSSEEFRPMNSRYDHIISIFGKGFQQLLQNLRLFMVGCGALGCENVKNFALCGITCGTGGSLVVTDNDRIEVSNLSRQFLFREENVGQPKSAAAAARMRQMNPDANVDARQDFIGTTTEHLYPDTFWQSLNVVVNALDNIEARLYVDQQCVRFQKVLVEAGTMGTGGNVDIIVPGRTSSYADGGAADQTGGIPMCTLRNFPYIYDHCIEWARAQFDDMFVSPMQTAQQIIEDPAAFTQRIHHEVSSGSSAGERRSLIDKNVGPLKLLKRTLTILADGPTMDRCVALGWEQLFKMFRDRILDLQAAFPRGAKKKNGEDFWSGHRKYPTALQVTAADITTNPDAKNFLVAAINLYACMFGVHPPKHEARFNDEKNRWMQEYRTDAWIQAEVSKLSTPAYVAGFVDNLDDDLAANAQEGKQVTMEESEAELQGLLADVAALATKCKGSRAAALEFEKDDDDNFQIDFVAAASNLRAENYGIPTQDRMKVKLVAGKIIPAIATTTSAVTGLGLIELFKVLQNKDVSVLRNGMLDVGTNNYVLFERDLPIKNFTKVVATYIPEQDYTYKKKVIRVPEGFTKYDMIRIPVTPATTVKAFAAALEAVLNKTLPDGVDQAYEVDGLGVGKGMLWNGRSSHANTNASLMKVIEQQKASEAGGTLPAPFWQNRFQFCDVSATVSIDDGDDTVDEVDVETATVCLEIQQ

[3] = target: Sialic acid-binding Ig-like lectin 9 (Homo sapiens) (UniProt Q9Y336); experiment: Hs-Siglec9 ALPHAscreen SOP 20170721; details: 10 µM
Sialic acid-binding Ig-like lectin 9 (Homo sapiens), sequence (Q9Y336 whole entry): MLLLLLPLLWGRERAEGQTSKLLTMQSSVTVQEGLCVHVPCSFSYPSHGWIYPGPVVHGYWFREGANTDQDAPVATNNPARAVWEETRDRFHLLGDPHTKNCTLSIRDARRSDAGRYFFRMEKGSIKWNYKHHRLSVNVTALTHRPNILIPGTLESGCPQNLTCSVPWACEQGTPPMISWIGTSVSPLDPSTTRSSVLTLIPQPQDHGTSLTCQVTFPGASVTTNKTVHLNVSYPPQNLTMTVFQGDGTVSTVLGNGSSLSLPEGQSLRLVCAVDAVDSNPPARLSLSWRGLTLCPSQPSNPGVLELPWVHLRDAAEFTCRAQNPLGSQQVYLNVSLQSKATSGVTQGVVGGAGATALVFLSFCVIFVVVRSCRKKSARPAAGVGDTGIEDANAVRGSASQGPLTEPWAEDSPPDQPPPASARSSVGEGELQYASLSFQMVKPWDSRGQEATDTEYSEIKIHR

[4] = test system: Trypanosoma cruzi; experiment: Trypanosoma cruzi phosphomannomutase and mannose-1-phosphate guanylyltransferase assay; format: functional; details: 10 µM
[5] = target: T2, Arginase-2, mitochondrial (Homo sapiens) (UniProt P78540); experiment: in vitro enzyme assay to detect the production of urea directly proportional to the activity of Arginase II; format: functional; details: 33.3 µM; further: in the data most compounds retested in dose-response had high values
T2 sequence (whole entry): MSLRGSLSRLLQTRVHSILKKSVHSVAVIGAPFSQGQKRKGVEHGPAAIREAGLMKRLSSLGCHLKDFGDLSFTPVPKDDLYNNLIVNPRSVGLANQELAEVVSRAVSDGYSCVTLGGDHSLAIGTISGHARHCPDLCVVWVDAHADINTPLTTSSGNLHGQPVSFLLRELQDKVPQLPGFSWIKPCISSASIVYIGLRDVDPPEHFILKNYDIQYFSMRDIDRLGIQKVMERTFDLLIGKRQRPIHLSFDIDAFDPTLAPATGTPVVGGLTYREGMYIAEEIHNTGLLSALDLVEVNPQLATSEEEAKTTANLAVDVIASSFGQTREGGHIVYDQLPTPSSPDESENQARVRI

[6] = target: T3, Proteasome subunit beta (Trypanosoma cruzi) (UniProt O96673); experiment: Trypanosoma cruzi proteasome chymotrypsin-like activity (TcProtChymo) assay.; further: in the data most compounds retested in dose-response had high values; format: functional; details: 9.37 µM
T3 sequence (whole entry): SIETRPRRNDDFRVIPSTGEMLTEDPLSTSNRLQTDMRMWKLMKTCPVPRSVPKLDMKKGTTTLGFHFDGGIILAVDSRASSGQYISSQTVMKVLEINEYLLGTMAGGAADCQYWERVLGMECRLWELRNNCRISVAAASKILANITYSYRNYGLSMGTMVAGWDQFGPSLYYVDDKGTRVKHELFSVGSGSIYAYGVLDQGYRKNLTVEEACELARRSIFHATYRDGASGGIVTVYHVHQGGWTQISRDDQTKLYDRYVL

[7] = species: Homo sapiens; experiment: To identify inhibition of the IFN signalling (Jak-Stat) pathway via expression of an eGFP reporter gene under the control of an IFN-stimulated response element (ISRE) containing MxA promoter.; format: functional; details: 30 µM
[8] = target: T4, Tyrosyl-tRNA synthetase, putative (Trypanosoma cruzi (strain CL Brener)) (UniProt Q4DSP6); experiment: Trypanosoma cruzi tyrosyl tRNA synthetase (TcYRS) _High Tyrosine SOP; format: functional; details: 30 µM; further: in the data most compounds retested in dose-response had high values
T4 sequence (whole entry): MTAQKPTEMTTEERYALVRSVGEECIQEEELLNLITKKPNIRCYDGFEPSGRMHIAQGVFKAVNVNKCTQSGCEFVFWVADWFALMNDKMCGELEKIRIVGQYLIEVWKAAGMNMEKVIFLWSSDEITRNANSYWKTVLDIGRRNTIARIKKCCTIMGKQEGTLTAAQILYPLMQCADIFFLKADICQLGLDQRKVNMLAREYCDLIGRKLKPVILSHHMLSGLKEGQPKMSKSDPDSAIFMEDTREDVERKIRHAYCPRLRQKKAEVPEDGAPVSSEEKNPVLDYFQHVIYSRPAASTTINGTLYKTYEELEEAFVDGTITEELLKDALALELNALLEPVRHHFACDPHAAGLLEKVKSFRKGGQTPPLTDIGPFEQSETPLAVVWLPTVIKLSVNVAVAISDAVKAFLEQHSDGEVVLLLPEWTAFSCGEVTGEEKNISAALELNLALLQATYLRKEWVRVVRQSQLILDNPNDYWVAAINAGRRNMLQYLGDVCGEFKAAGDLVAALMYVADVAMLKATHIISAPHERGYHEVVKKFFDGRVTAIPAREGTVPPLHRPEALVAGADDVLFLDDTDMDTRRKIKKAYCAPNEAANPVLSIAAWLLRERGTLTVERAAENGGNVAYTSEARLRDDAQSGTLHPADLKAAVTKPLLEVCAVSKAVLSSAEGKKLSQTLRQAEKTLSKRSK

[9] = target: T4, Tyrosyl-tRNA synthetase, putative (Trypanosoma cruzi (strain CL Brener)); experiment: Trypanosoma cruzi tyrosyl tRNA synthetase (TcYRS) SOP; format: functional; details: 30 µM
[10] = target: Chromo domain-containing protein 1 (Saccharomyces cerevisiae (strain ATCC 204508 / S288c) (Baker's yeast)) (UniProt P32657); experiment: ScCHD-1 Enzyme Inhibition Assay; format: functional; details: 30 µM; further: in the data most compounds retested in dose-response had high values
Chromo domain-containing protein 1 (Saccharomyces cerevisiae (strain ATCC 204508 / S288c) (Baker's yeast)), sequence (P32657 whole entry, the tested form may be a part): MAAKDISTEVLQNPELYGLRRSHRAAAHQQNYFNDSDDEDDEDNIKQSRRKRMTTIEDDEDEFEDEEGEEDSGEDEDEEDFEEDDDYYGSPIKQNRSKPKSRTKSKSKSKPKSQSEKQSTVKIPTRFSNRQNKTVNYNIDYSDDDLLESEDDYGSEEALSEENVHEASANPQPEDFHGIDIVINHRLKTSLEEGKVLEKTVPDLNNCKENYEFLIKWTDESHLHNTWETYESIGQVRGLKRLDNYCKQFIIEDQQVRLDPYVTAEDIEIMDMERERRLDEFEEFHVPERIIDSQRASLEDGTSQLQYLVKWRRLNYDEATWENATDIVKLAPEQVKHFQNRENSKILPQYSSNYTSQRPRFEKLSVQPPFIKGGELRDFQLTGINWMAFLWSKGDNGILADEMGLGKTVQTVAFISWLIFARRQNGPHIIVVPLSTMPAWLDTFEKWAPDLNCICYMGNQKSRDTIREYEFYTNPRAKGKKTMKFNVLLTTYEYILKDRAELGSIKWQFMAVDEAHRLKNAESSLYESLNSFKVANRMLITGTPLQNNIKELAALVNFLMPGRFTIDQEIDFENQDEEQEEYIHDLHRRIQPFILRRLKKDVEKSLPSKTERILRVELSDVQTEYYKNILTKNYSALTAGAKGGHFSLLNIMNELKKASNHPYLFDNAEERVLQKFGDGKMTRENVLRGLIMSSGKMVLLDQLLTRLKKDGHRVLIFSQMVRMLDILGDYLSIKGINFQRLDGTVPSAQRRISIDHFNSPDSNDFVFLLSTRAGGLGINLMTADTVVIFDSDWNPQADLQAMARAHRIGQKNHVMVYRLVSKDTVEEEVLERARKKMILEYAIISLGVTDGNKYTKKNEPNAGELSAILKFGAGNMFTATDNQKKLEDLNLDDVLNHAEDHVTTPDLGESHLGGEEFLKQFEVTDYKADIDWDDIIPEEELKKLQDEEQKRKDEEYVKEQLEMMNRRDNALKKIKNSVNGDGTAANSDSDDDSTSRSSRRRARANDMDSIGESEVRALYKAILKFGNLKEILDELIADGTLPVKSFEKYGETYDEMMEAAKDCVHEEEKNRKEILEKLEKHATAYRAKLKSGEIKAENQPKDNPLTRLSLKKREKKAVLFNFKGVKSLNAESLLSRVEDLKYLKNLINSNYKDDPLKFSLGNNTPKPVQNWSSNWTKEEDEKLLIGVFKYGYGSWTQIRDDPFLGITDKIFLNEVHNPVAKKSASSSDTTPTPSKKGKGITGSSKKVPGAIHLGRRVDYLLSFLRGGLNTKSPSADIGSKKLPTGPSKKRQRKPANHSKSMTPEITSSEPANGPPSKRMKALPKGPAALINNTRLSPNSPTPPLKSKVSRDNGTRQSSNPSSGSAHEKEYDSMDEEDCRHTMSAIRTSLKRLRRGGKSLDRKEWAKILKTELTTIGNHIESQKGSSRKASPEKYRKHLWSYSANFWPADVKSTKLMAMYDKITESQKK

Compound | Percent Effect [1] [%] | Percent Effect [2] [%] | Percent Effect [3] [%] | Percent Effect [4] [%] | Percent Effect [5] [%] | Percent Effect [6] [%] | Percent Effect [7] [%] | Percent Effect [8] [%] | Percent Effect [9] [%] | Percent Effect [10] [%]
C[C@]1(O)CCN(Cc2cncs2)C[C@@H]1Oc1cccc(F)c1 | 0.894 | 4 | 6.06 | -4.93 | 3.1 | -1.64 | 14.1 | 1.06 | 2.5 | -19.6
CNC(=O)C1(c2cnccn2)CCCN1C(=O)c1ccccc1OC (stereo not given) | 0.772 | 14.7 | -7.91 | -1.77 | -3.98 | 9.36 | 17.4 | -2.12 | 5 | -18.1
Cn1cc(C(=O)N2CCCC(Cc3nccs3)C2)cn1 (stereo not given) | -2.98 | 12 | -0.254 | -2.96 | 3.54 | 7.55 | 6.88 | 2.12 | 15 | -16.3
Cc1ccc(C(=O)N2CCN(CCc3cccs3)CC2)c(=O)[nH]1 | -2.8 | 2.56 | -0.768 | -1.6 | 8.61 | -2.65 | 24.3 | 3.35 | 10.8 | -2.19
Cc1cc(C(=O)NCc2ccc(N3CCCC(C(N)=O)C3)cc2)[nH]n1 (stereo not given) | -7.13 | 10.7 | -2.98 | -3.21 | -0.887 | 16.2 | 14.9 | 0.526 | 5.13 | -7.84
Cc1ccc(OCC(=O)NS(=O)(=O)c2c(C)noc2C)cc1C | -7.75 | -5.13 | -10.8 | -1.41 | 0.41 | 0.0853 | 17.7 | -5.26 | -6.02 | -0.0938
O=C(c1cc(Cl)c2c(c1)OCO2)N1CCCC(n2ccnc2)C1 (stereo not given) | -2.43 | 5.33 | 3.84 | 2.01 | 0 | 7.72 | 9.8 | -6.84 | 5.13 | -5.15
COc1cc(N2CCCC(c3nccn3CCN(C)C)C2)nc(N)n1 (stereo not given) | -9.14 | 2.7 | 4.84 | 3.59 | 4.54 | 4.62 | 5.13 | 7.98 | 17.1 | 11.6
O=C(NCCOc1ccc2c(c1)OCO2)N1CCC1 | -4.13 | 20.8 | 6.65 | -3.36 | 5.94 | 19.1 | -11.1 | 4.9 | 16.5 | -4.94
O=C(Nc1ccccc1)C1=CC2(CCNCC2)c2ccccc21 | -2.8 | 9.09 | 1.86 | -0.938 | 3.2 | 13.5 | -1.59 | -2.9 | -2.5 | -4.38
CC(=O)N1CCC2(CCN(C(=O)c3ccc(Cl)c(C(F)(F)F)c3)CC2)C1 | -7.31 | 6.49 | 5.74 | 0.292 | -0.405 | 7.5 | -12.1 | 6.84 | 7.69 | 3.63
CCc1nc(C2CCCN2CCCS(=O)(=O)c2ccccc2)no1 (stereo not given) | -2.94 | 15.4 | -14.9 | 2.16 | 0.41 | 13.1 | 6.1 | 4.31 | 22.9 | -3.94
O=C(NCC1CC1)[C@H]1C[C@H]2OCC[C@H]2N(Cc2ccsc2)C1 | -6.05 | -3.9 | -0.139 | -1.85 | -6.07 | 2.38 | -7.12 | -2.63 | 0 | -0.205
O=C(c1ccc(OCC2CC2)nc1)N1CCCC(n2ccnc2)C1 (stereo not given) | -2.4 | 12.8 | -6.85 | 2.72 | 6.97 | 9.64 | 5.6 | 8.13 | 22.9 | -4.73
O=S(=O)(C1CC1)N1CCC2(CC1)CC(Oc1cccnc1)CO2 (stereo not given) | -7.74 | 9.09 | 4.03 | 2.43 | -3.24 | -1.15 | -0.725 | 3.68 | 0 | -0.139
Fc1cccc(CN2CCO[C@H]3[C@@H](OCc4ccccn4)CC[C@@H]32)c1 | -6.18 | 6.49 | -6.92 | 7.3 | -3.24 | 8.91 | 4.17 | 2.63 | 15.4 | -0.559
Cc1cncc(C(=O)N2Cc3ccccc3C3(CCN(C)CC3)C2)c1 | 0.817 | 1.3 | -5.76 | -4.38 | 4.05 | 3.09 | -17 | -2.63 | -15.4 | -3.41
CCn1nc2c(cc1=O)CN(CC(=O)Nc1nc(C)c(C)s1)CC2 | -0.874 | 0 | 5.55 | -9.7 | 1.84 | 13.3 | 14.5 | 4.9 | 9.41 | -8.07
Cc1ccc(CCC(=O)N2CCCC(n3cncn3)C2)c(C)c1 (stereo not given) | -4.25 | 8 | 2.16 | -6.02 | 0.444 | 2.63 | -1.21 | 5.79 | 2.56 | 1.81
CCN(C(=O)c1ccc(-n2ncc(C#N)c2N)cc1)C1CCCC1 | -1.54 | 15.6 | 1.83 | -0.187 | -5.12 | 6.67 | 3.59 | -14.7 | 16.5 | -7.19
Cc1ccc(C(CNC(=O)NCc2cc[nH]n2)N2CCOCC2)o1 (stereo not given) | -3.05 | 12.8 | -4.81 | -4.04 | 0.82 | 14.1 | 24.3 | 2.39 | 10.8 | -3.31
Cc1cc(C(=O)NCc2ccc(N3CCCC(C(N)=O)C3)cc2)no1 (stereo not given) | -3.67 | 10.7 | 2.55 | 3.01 | 4.88 | 11.1 | 3.86 | 2.63 | 5.13 | -7.24
Cn1ccc2ccc(C(=O)N3CCN(C(=O)N4CCOCC4)CC3)cc21 | -5.67 | 24.3 | 12.2 | 9.6 | 3.85 | 13.2 | 14.4 | 9.04 | 17.1 | -1.13
